# NR3A LBD binder: modulators (binders) of human NR3A ligand-binding domain; NR3A LBD differential scanning fluorimetry, Tm shift; 0% = protein alone, 100% = glycine-bound protein; Tm shift relative to glycine control, % at 25 µM; 340,000 tested, 2.5% active;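 active = melting temperature shift of at least 10% of the positive control shift, at one fixed dose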
# CRFR2-BP antag: antagonists of CRF-binding protein/CRF-R2 receptor complex; 350,000 tested, 0.59% active; HEK293 CRF-R2/CRF-BP, CRF-induced calcium fluorescence; inhibition, % at 11.8 µM;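 active = inhibition of the ligand-induced calcium signal above about 50% at the single tested concentration, limit read from the data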
# ANO1 activ: activators or potentiators of mouse TMEM16A chloride channel. Q8BHY3. HEK293 TMEM16A/YFP-H148Q/I152L, iodide quench fluorescence; stronger effect = lower value. B-score at 10 µM. 340,000 tested, 0.3% active. AID 623877;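 active = fluorescence-ratio B-score plate-corrected deviation score at least 3 library SD below zero, with starting fluorescence score within 5 deviations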;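 also: channel opened by trigger with iodide after compound preincubation; score built on the fluorescence ratio of max minus min over baseline; more negative score means more quench and so TMEM16A activation or potentiation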
# Target sequence (Q8BHY3 whole entry, looked up): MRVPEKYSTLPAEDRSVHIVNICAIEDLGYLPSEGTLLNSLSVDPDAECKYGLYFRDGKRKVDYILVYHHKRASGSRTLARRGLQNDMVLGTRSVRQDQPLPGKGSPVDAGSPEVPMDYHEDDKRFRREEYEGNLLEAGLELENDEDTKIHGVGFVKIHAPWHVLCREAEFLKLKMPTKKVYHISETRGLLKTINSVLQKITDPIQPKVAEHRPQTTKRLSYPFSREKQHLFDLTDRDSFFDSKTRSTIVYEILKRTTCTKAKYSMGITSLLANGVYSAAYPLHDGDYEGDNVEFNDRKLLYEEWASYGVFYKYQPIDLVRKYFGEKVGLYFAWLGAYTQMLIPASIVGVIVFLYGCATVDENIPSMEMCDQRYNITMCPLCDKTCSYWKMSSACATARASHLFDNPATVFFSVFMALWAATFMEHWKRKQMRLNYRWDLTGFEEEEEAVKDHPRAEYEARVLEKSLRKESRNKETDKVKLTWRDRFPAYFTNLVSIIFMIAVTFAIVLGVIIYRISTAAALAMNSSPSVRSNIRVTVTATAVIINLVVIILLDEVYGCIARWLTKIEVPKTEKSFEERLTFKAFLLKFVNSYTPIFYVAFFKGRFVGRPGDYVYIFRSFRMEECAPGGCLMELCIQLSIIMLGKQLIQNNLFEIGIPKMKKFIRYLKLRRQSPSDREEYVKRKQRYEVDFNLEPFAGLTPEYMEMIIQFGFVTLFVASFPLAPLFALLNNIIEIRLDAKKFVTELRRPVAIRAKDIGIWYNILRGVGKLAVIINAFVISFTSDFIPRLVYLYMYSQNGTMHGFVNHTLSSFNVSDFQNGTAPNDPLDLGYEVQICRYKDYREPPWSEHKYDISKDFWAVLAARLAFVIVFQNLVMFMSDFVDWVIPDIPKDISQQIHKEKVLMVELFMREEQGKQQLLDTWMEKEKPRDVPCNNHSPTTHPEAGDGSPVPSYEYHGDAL
# CRFBP-R2 agonist: agonists of human CRF-binding protein/CRF-R2 receptor complex | 350,000 tested, 0.46% active | activation, % at 13.2 µM | AID 588473 | HEK293 CRF-R2/CRF-BP, calcium dye fluorescence (FLIPR); percent of saturating CRF peptide response;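 active = activation of at least 50%, plus an integration ratio under a set limit after plate pattern correction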;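 also: plate controls were neutral control wells without compound for no effect and CRF at EC100 for full effect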
# MPTP inh: blocks calcium-induced mitochondrial swelling. 360,000 tested, 1.4% active. isolated mouse mitochondria, Ca2+ swelling absorbance, 30 min. inhibition, % at 10 µM;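 active = inhibition of 50% or more, scaled per plate between neutral and stimulator controls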;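 also: 0% = DMSO wells given calcium and 100% = 1 mM EGTA wells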
# ANO1 block: mouse TMEM16A channel inhibition, primary screen | Q8BHY3 | HEK293 TMEM16A/YFP iodide influx fluorescence, ionomycin | normalized B-score (activity score, 25-100; higher = stronger inhibition) at 10 µM | 310,000 tested, 1.2% active | AID 588511;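 active = ratio plate-corrected score three or more library SD toward inhibition, starting fluorescence score within five deviations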;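 also: score derived from kinetic fluorescence span divided by baseline fluorescence per well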
# Rh123 counter: membrane potential counter-screen of mitochondrial pore inhibitors | shares compounds with MPTP inh | isolated mitochondria, Rhodamine 123 fluorescence | inhibition, % at 10 µM | 5,000 tested, 78% active; in the data active = inhibition above about 22%;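 also: 0% = DMSO vehicle and 100% = positive control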
# MPTP swell DR: MPTP inhibition, dose response swelling confirmation; shares compounds with MPTP inh; isolated mitochondria swelling, absorbance; IC50, µM; 780 tested, 58% active; in the data active = IC50 below about 20 µM
# MPTP cs DR: active in counter-screen for permeability transition pore inhibitors; isolated mitochondria counterscreen, fluorescence read-out; shares compounds with MPTP inh; IC50, µM; AID 651564; 780 tested, 49% active; in the data active = IC50 below about 80 µM
# * = called active by the depositor; i = inactive; . = no result given. Hits are enriched below; roughly 5.1% of the tested compounds scored in any of these assays.
SMILES,NR3A LBD binder,CRFR2-BP antag,ANO1 activ,CRFBP-R2 agonist,MPTP inh,ANO1 block,Rh123 counter,others
C#CCNC(=O)c1ccc2sc([C@H]3C[C@H](O)[C@@H](CO)O3)nc2c1,.,.,.,.,0,.,.,
CCOC(=O)c1c(CN2CCN(CCO)CC2)n(C)c2cc(Br)c(OC)cc12,-1,-15,i,-1,68*,i,-10,MPTP swell DR=i;MPTP cs DR=>80
CC(C)CNC(=O)C1(C)CCCN1Cc1ccc(S(C)(=O)=O)cc1 (stereo unspecified),.,.,.,.,0,.,.,
O/C(=C\c1nc2ccccc2[nH]1)c1cccs1,-1,-15,i,21,-2,i,.,
Brc1ccc(CNCc2cccs2)cc1,3,-13,i,3,1,i,.,
CN1C=CC(=CC=C2C=CC(=O)C=C2)C=C1,1,3,i,2,0,i,.,
COc1ccc(N2CCN(C(=O)CSc3ncnc4c3cnn4-c3ccccc3C)CC2)cc1,0,0,i,0,-4,i,.,
COc1cccc(NC(=O)Nc2ccc3c(c2)N(C)C(=O)CS3)c1,-2,4,i,0,88*,i,78*,
C#CCNS(=O)(=O)c1ccc(F)cc1Br,0,-7,.,-2,-2,.,.,
COc1ccc(NC(=O)C[C@H]2C(=O)N(C3CCCCC3)C[C@@H]2c2ccc(OC)cc2)cc1,.,-2,.,1,0,.,.,
NC(=S)N/N=C/c1cccc(/C=N/NC(N)=S)c1,0,-1,i,-1,1,i,.,
Cc1ccc(NC(=O)C2CCN(S(=O)(=O)c3c(C)noc3/C=C/N(C)C)CC2)cc1,-6,-2,i,-1,0,i,.,
CCOC(=O)C1(CCOc2ccccc2)CCN(Cc2cccs2)CC1,1,-12,i,-5,52*,i,8,MPTP swell DR=17*;MPTP cs DR=48*
Cn1cc(C(=O)N/N=C/c2c(O)ccc3ccccc23)ccc1=O,-1,-16,i,5,0,i,.,
O=C(NC(Cc1ccccc1)c1nc2ccccc2[nH]1)c1cccc([N+](=O)[O-])c1 (stereo unspecified),-7,12,i,-2,65*,i,65*,
CCN(CC)c1ccc2nc3c4ccccc4c(=O)cc-3oc2c1,1,-44,.,23,.,i,.,
Nc1nonc1C(=O)NCCNCc1cc(Br)ccc1OCc1ccc(F)cc1,2,10,i,0,65*,i,72*,
Cc1cccc(C(=O)NC(=S)NNC(=O)c2cccs2)c1,-7,-75,i,270*,54*,i,-12,
COc1ccc(/C=C/C(=O)Oc2ccc(/C=N/NC(=O)c3ccncc3)cc2)cc1,3,-1,i,3,-1,i,.,
NC(=S)NNC(=O)Nc1ccc(Cl)c(Cl)c1,6,9,i,0,72*,i,70*,
ClCc1nc2ccccc2c2ccccc12,1,-7,i,-1,64*,i,-6,MPTP swell DR=4.6*;MPTP cs DR=>80
Cc1onc(-c2ccccc2)c1C(=O)NC(=S)NNC(=O)c1ccncc1,-3,-34,i,0,-1,i,.,
Cc1cc(NC(=O)Nc2cccc(C(F)(F)F)c2)no1,589*,-14,i,10,76*,i,71*,
O=[N+]([O-])c1cc([N+](=O)[O-])c2cccnc2c1Oc1ccccc1O,-11,12,i,-1,70*,i,80*,
O=S(=O)(c1ccc(-c2csc(Nc3ccc(F)cc3)n2)cc1)N1CCCC1,24*,-122,i,1,84*,i,69*,
SMILES,NR3A LBD binder,CRFR2-BP antag,ANO1 activ,CRFBP-R2 agonist,MPTP inh,ANO1 block,Rh123 counter,others
O=C(Nc1ccc(F)cc1F)N1CCCN(c2ccc([N+](=O)[O-])cn2)CC1,2,3,i,-1,2,i,.,
Fc1cc(Br)ccc1NC(=S)NCCc1ccccc1,30*,4,i,1,79*,i,83*,
O=C(Nc1ccc(Br)c(C(F)(F)F)c1)c1ccccc1,8,-9,i,6,100*,i,89*,
O=C(NCc1csc(-c2cccs2)n1)Nc1ccc(C(F)(F)F)cc1,1,-7,i,1,66*,i,77*,
COc1ccccc1N(C)S(=O)(=O)c1ccc(C(=O)N(C)Cc2ccc(OC(F)F)cc2)cc1,-1,27,i,5,1,.,.,
C=CC[n+]1c(-c2ccccc2)csc1NC(C)(C)C,0,-7,i,1,0,i,.,
Cc1ccc(C)c2c1[nH]c1ccc([N+](=O)[O-])cc12,35*,8,i,0,81*,i,82*,
O=C(NCc1ccc(F)cc1)C(Cc1ccccc1)n1cccc1 (stereo unspecified),2,12,i,-3,5,i,.,
COc1ccccc1NC(=O)COC(=O)Cc1c[nH]c2ccccc12,-4,8,i,0,0,i,.,
c1ccc2c(c1)oc1c(N3CCN(Cc4ccc5c(c4)OCO5)CC3)ncnc12,-2,6,i,2,86*,.,77*,
CN1/C(=C/C(=O)CSc2ccccc2C(=O)O)C(C)(C)c2ccccc21,-1,4,i,2,1,i,.,
COC(=O)C1CCN(Cc2ccc(OCCCN3CCN(c4ccc([N+](=O)[O-])cc4)CC3)cc2)CC1,0,2,i,7,96*,25*,82*,
Fc1cccc(CO/N=C/c2c(-c3ccccc3)nc3ccc(Cl)cn23)c1,0,-8,i,8,4,i,.,
Nc1nonc1C(=O)NCCNCc1c(OCc2ccccc2F)ccc2ccccc12,-1,-46,i,-1,95*,i,23*,
Fc1ccc(NC(=S)SCc2ccc3c(c2)OCO3)cc1F,.,21,.,9,76*,.,94*,
CNCCNC[C@H](Cc1cccc2ccccc12)NCCc1ccccc1,-1,-13,i,4,36,.,.,

# Source: PubChem BioAssay
